# Nox1 inh – human Nox1 inhibition. Q9Y5S8. HT29 cells, luminol chemiluminescence ROS. inhibition, % at 6.7 µM. 0.81% of 16,000 active
# Target sequence (Q9Y5S8 whole entry, looked up): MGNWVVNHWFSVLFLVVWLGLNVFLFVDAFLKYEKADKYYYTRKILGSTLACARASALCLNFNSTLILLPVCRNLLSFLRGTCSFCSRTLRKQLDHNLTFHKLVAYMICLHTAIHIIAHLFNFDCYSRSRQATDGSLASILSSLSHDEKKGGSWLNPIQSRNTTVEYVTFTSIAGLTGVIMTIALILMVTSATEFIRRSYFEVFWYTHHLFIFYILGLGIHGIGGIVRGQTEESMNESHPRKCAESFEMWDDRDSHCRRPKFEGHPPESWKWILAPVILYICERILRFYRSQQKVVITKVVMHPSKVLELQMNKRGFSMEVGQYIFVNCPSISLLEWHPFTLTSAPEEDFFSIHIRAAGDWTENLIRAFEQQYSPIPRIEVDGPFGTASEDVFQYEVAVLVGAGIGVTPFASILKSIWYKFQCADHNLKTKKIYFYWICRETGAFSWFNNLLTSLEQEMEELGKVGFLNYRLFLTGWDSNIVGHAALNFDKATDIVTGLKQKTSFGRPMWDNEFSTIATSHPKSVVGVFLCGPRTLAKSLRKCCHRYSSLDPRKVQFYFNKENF
# Luminol counter – luminol signal inhibition, Nox1 inhibitor counter-screen. AID 1823. HRP/luminol/H2O2 chemiluminescence counterscreen. 0.4% of 16,000 active. inhibition, % at 6.7 µM; further: reference of the scale not given here
# Numbers stand for hits; n = inactive. This is a sample that favours compounds with a hit; in the whole collection about 1.4% have one here. No stated cut-off is given here; in the data, active means inhibition above about 75%; inactive means the rest.
SMILES,Nox1 inh,Luminol counter
C(=Nc1cccc2ccccc12)c1ccccc1,n,n
O=C(NCCc1ccccc1)c1ccc2ncccc2c1,n,n
FC(F)(F)COc1ccc(OCC(F)(F)F)c(-c2csnn2)c1,n,n
Cn1cnc(S(=O)(=O)Nc2ccc(N3CCCCC3)cc2)c1,87,n
O=S(=O)(CCS(=O)(=O)c1ccc(Cl)cc1)c1ccccc1,n,n
CCS(=O)(=O)c1ccc(O)c(NC(=O)c2ccccc2C(=O)O)c1,96,n
Cc1c2c(=O)n(C)ncc2c(-c2ccccc2)n1-c1ccc([N+](=O)[O-])cc1,n,n
FC(F)(F)COc1ccc(OCC(F)(F)F)c(-c2n[nH]c(=S)o2)c1,n,87
C=CCn1c(C(C)Oc2ccc(Cl)cc2)n[nH]c1=S (stereo not given),n,94
CNC(=S)N(C)NC(=S)Nc1ccc(OC)c(OC)c1,84,n
CCn1c(CN2c3ccccc3Sc3ccccc32)n[nH]c1=S,n,n
Cc1ccc(S(=O)(=O)N(C)C)cc1NC(=O)c1ccccc1C(=O)O,n,n
COc1ccc(NC(C)=O)cc1C(C)=O,n,n
COc1cc(-c2n[nH]c(=S)n2-c2ccccc2Cl)cc(OC)c1OC,n,95
Nc1ccccc1SC(CC(=O)c1ccc(Cl)cc1)c1ccsc1 (stereo not given),n,n
CS(=O)(=NC=C(C#N)C#N)c1ccc(Cl)cc1 (stereo not given),n,n
COc1nc(NNC(=O)NS(=O)(=O)c2ccccc2Cl)nc(OC)n1,78,n
Oc1ccccc1N=CC=Nc1ccccc1O,96,n
ONC=NCc1ccccc1OC(F)(F)F,n,n
COC(=O)c1cscc1OC(=O)c1ccc(C(F)(F)F)cc1,n,n
Cn1nc(C(C)(C)C)cc1C(=O)NCc1ccc2c(c1)CCO2,n,n
NS(=O)(=O)c1ccc(NNC(=O)c2cccs2)cc1,n,n
N#CCS(=O)(=O)c1cccs1,n,n
COC(=O)C1=C(C)NC2=C(C(=O)CC(c3ccco3)C2)C1c1ccc2c(c1)CCO2 (stereo not given),n,n
NS(=O)(=O)c1cccc(NC(=O)C2CCCCC2)c1,n,n
SMILES,Nox1 inh,Luminol counter
O=[N+]([O-])c1cc(Br)cnc1Sc1n[nH]c(-c2ccccc2)n1,n,99
O=c1c2c(-c3ccc([N+](=O)[O-])cc3)onc2n(-c2ccccc2)c(=O)n1-c1ccccc1,94,n
O=[N+]([O-])c1ccc(Oc2ccc(C3SCCS3)cc2)nc1,n,n
C[n+]1cccc(-c2n[nH]c(-c3ccccc3)n2)c1,n,n
Cc1nn(Cc2nnc(SCc3ccc(Cl)cc3)n2C)c(C)c1[N+](=O)[O-],n,n
Cc1nc(C)c(-c2n[nH]c(=S)n2C)s1,n,100
O=C1CC(Nc2ccccc2)C=C1Nc1ccccc1 (stereo not given),n,n
COc1cc(NC(C)=O)ccc1/C=N/NC(N)=S,n,n
CC(=O)Oc1cccc(OC(C)=O)c1[N+](=O)[O-],n,n
CCOC(=O)CCc1ccc2c(c1)NC(c1ccc([N+](=O)[O-])s1)O2 (stereo not given),82,n
Nc1nc(NCc2ccccc2OC(F)(F)F)n[nH]1,88,n
CCOC(=O)c1c[nH]c2c(OC(F)(F)F)cccc2c1=O,n,n
COc1ccc(-c2[nH]ncc2CN2CCN(c3ccccn3)CC2)cc1,n,n
COc1ccc(-c2n[nH]c(=S)n2-c2ccccc2Cl)cc1,n,n
CNC(=S)NNC(=O)c1ccccn1,87,n
O=C1C=CC(=O)N1CCc1ccccc1,100,n
Cc1[nH]c2ccccc2c1SCc1n[nH]c(=S)n1C,n,n
OC(CCc1ccccc1)(CCN1CCCCC1)c1ccccc1 (stereo not given),n,n
CCOC(=O)CCc1ccc2c(c1)NC(c1cccc([N+](=O)[O-])c1)O2 (stereo not given),96,n
CCCc1c(Cc2c(F)cccc2Cl)c(=O)oc2cc(OC(=O)COC)ccc12,n,n
Cn1c(Sc2ncnc(Sc3nnc(C(F)(F)F)n3C)c2[N+](=O)[O-])nnc1C(F)(F)F,n,101
COc1ccc([N+](=O)[O-])c(OC)c1C(=O)Oc1c(Br)cc(C(F)(F)F)cc1[N+](=O)[O-],n,n
O=C(c1ccc(Cl)cc1)N(Cc1ccccc1)Cc1cccnc1,n,n
CC(C)(C)c1cc(C(=O)NNC(=O)c2cccs2)n(Cc2ccc(F)cc2)n1,n,n
CN(C)c1ccc(NC(=O)Nc2ccc(OCc3ccccc3)cc2)cc1,107,n
SMILES,Nox1 inh,Luminol counter
CCOC(=O)c1cnc2c(c(C)nn2C)c1Sc1ccccn1,n,n
N/C(CS(=O)(=O)c1ccccc1)=N\OS(=O)(=O)c1ccc(Cl)cc1,n,n
S=c1[nH]nc(-c2ccccc2Cl)n1C1CCCCC1,n,n
CCOC(=O)c1c(C)nc(C)c(C(=O)OCC)c1-c1ccc(O)c(OC)c1,n,n
FC(F)(F)c1cccc(NC(=S)N2N=C3c4ccccc4CCC3C2c2ccccc2Cl)c1 (stereo not given),n,n
O=[N+]([O-])c1cccc(-c2c[nH]c(=S)[nH]2)c1,n,n
O=[N+]([O-])c1ccc(OCS(=O)(=O)c2ccc(F)cc2F)c(Cl)c1,n,n
Cc1nc(C(F)(F)F)ccc1C(=O)Oc1ccc(F)cc1F,n,n
O=C1CS/C(=C\C(=O)N2CCOCC2)N1,n,78
COc1ccc(CCNC(=O)c2cccs2)cc1OC,n,n
COc1cc(-c2nc(-c3ccccc3)c(-c3ccccc3)[nH]2)ccc1O,101,n
O=C(c1ccc(F)cc1)C1CCN(CC(O)C(F)(F)F)CC1 (stereo not given),n,n
O=C1CS/C(=C/C(=O)c2cccs2)N1,n,n
Cn1sc(=O)c2cc(S(=O)(=O)Nc3ccccc3N3CCCCC3)ccc21,n,n
